Assay [1] can be described thus: NCI Yeast Anticancer Drug Screen. Data for the rad50 strain (AID 155).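 Note: 0% = growth of vehicle-only cultures of the same strain.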 Particulars: S. cerevisiae rad50 strain growth inhibition, active compounds read high. The essentials:
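Readout: growth inhibition relative to vehicle-treated cultures. Compound exposure was carried out in a genetically defined yeast strain deficient in DNA damage repair.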

Assay [2] can be described thus: NCI Yeast Anticancer Drug Screen. Data for the mec2-1 strain (AID 157). Conditions: S. cerevisiae mec2-1 strain, active compounds read high. The essentials:
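Yeast mec2-1 mutant treated with compound. Readout: growth inhibition vs vehicle controls.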

Assay [3] in a line: NCI Yeast Anticancer Drug Screen. Data for the sgs1 mgt1 strain (AID 161).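 Note: 0% = growth of cultures given vehicle only.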 Conditions: S. cerevisiae sgs1 mgt1 strain, active compounds read high. In a few lines: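 Inhibition of yeast growth, normalised to vehicle-treated controls, is reported for a strain bearing genetic alterations in DNA damage repair.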
A short description of assay [4]: NCI Yeast Anticancer Drug Screen. Data for the cln2 rad14 strain (AID 165).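 Note: 0% = growth equal to vehicle treated cultures.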 Conditions: S. cerevisiae cln2 rad14 strain, active compounds read high. The essentials:
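cln2 rad14 yeast strain; compound exposure; growth inhibition read vs vehicle controls.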

A short description of assay [5]: NCI Yeast Anticancer Drug Screen. Data for the bub3 strain (AID 167). Conditions: S. cerevisiae bub3 mutant strain, active compounds read high. In a few lines: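 Readout: yeast growth inhibition, expressed relative to vehicle-only wells. The test organism is a mutant strain from a panel with lesions in DNA repair or checkpoint genes.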
A short description of assay [6]: NCI Yeast Anticancer Drug Screen. Data for the mlh1 rad18 strain (AID 175). Particulars: S. cerevisiae mlh1 rad18 strain growth inhibition, active compounds read high. In a few lines: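 Yeast w/ defined DNA-repair lesions; compound exposure; growth vs vehicle controls → % inhibition.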
Where [7] appears, read: at 5.0 µM (retest, dose inferred, filed as 0.5).
Setting [8] is: at 50.0 µM (retest, dose inferred, filed as 5.0).

Structures are written as SMILES. About 79,000 compounds went through this panel and 15% of them were active in at least one assay; those are over-represented in the sample as a whole. Unmarked numbers belong to inactive results. The source made the active and inactive calls. Cut-off read from the data, not from the text of the source: active = growth inhibition above about 70%; inactive = the rest.

For the compound `CCCCc1c2c(nc3c1CC/C(=C\c1ccc([N+](=O)[O-])cc1)C3=O)CCCC2`, the growth inhibition is 92% (active) in assay [1] (setting [7]); 92% (active) in assay [1] (setting [8]); 88.5% (active) in assay [1] (at 50.0 µM); 97% (active) in assay [2] (setting [7]); 94% (active) in assay [2] (setting [8]); 92.6% (active) in assay [2] (at 50.0 µM). In addition, the growth inhibition is 38% in assay [3] (setting [7]); 92% (active) in assay [3] (setting [8]); 89.8% (active) in assay [3] (at 50.0 µM); 97% (active) in assay [4] (setting [7]); 93% (active) in assay [4] (setting [8]); 88.1% (active) in assay [4] (at 50.0 µM). The growth inhibition in assay [5] (setting [7]) was 98% (active); in assay [5] (setting [8]) it was 91% (active); in assay [5] (at 50.0 µM), 88.5% (active); in assay [6] (setting [7]) it was 96% (active); in assay [6] (setting [8]), 88% (active); in assay [6] (at 50.0 µM), 89.6% (active).
Consider `CC1([N+](=O)[O-])C(=O)C2(N3CCOCC3)CCCC2C1c1ccccc1` (stereo not given), for which the growth inhibition was -9% in assay [1] (setting [7]); 75% (active) in assay [1] (setting [8]); -2% in assay [1] (at 50.0 µM); -7% in assay [2] (setting [7]); 99% (active) in assay [2] (setting [8]); -0.3% in assay [2] (at 50.0 µM). Further, the growth inhibition in assay [3] (setting [7]) is -1%; in assay [3] (setting [8]), 90% (active); in assay [3] (at 50.0 µM), 4.95%; in assay [4] (setting [7]) it was 1%; in assay [4] (setting [8]) it was 40%; in assay [4] (at 50.0 µM), -7.7%. For the same compound, the growth inhibition in assay [5] (setting [7]) was -12%; in assay [5] (setting [8]) it was 98% (active); in assay [5] (at 50.0 µM), -5.2%; in assay [6] (setting [7]), 10%; in assay [6] (setting [8]) it was 96% (active); in assay [6] (at 50.0 µM), 7.65%.
As to `CN1c2ccccc2C(c2ccccc2)c2ccc(Nc3ccccc3)cc21` (stereo not given), the growth inhibition in assay [1] (setting [7]) is 94% (active); in assay [1] (setting [8]), 99% (active); in assay [1] (at 50.0 µM), 97.7% (active); in assay [2] (setting [7]), 100% (active); in assay [2] (setting [8]) it was 100% (active); in assay [2] (at 50.0 µM), 99.6% (active). Further, the growth inhibition in assay [3] (setting [7]) is 98% (active); in assay [3] (setting [8]), 100% (active); in assay [3] (at 50.0 µM) it was 99.5% (active); in assay [4] (setting [7]), 95% (active); in assay [4] (setting [8]) it was 99% (active); in assay [4] (at 50.0 µM), 99.2% (active). The growth inhibition in assay [5] (setting [7]) is 96% (active); in assay [5] (setting [8]), 99% (active); in assay [5] (at 50.0 µM), 99.3% (active); in assay [6] (setting [7]), 98% (active); in assay [6] (setting [8]), 99% (active); in assay [6] (at 50.0 µM) it was 99.4% (active).
Consider `Clc1c(Cl)c(Cl)c(SC2C3CC4C(C3)C42)c(Cl)c1Cl` (stereo not given), for which the growth inhibition in assay [1] (setting [7]) is 31%; in assay [1] (setting [8]) it was 98% (active); in assay [1] (at 50.0 µM), 98.3% (active); in assay [2] (setting [7]), 23%; in assay [2] (setting [8]), 99% (active); in assay [2] (at 50.0 µM), 98.8% (active). The growth inhibition in assay [3] (setting [7]) is 27%; in assay [3] (setting [8]), 97% (active); in assay [3] (at 50.0 µM) it was 98.8% (active); in assay [4] (setting [7]) it was 12%; in assay [4] (setting [8]), 97% (active); in assay [4] (at 50.0 µM) it was 97.9% (active). The growth inhibition in assay [5] (setting [7]) was 7%; in assay [5] (setting [8]) it was 91% (active); in assay [5] (at 50.0 µM) it was 98% (active); in assay [6] (setting [7]), 21%; in assay [6] (setting [8]) it was 97% (active); in assay [6] (at 50.0 µM), 98.4% (active).
Regarding `S=C(Nc1ccc(Cl)c(Cl)c1)SC1CCCCC1`, the growth inhibition in assay [1] (setting [7]) was 17%; in assay [1] (setting [8]), 96% (active); in assay [1] (at 50.0 µM) it was 47.2%; in assay [2] (setting [7]) it was 11%; in assay [2] (setting [8]) it was 97% (active); in assay [2] (at 50.0 µM) it was 64.2%. Further, the growth inhibition in assay [3] (setting [7]) is 11%; in assay [3] (setting [8]), 98% (active); in assay [3] (at 50.0 µM), 87.1% (active); in assay [4] (setting [7]), -1%; in assay [4] (setting [8]) it was 95% (active); in assay [4] (at 50.0 µM), 87.5% (active). Also, the growth inhibition in assay [5] (setting [7]) is 17%; in assay [5] (setting [8]), 96% (active); in assay [5] (at 50.0 µM), 83.3% (active); in assay [6] (setting [7]), 20%; in assay [6] (setting [8]) it was 96% (active); in assay [6] (at 50.0 µM), 90% (active).
On to `COc1cccc2c1C(=O)c1c(O)c3c(c(O)c1C2=O)CC(O)(C(C)=O)CC3OC1CC(N/C(C)=C/C(C)=O)C(O)C(C)O1` (stereo not given), for which the growth inhibition in assay [1] (setting [7]) is 91% (active); in assay [1] (setting [8]) it was 95% (active); in assay [1] (at 50.0 µM), 88.5% (active); in assay [2] (setting [7]), 65%; in assay [2] (setting [8]), 98% (active); in assay [2] (at 50.0 µM) it was 90% (active). Further, the growth inhibition in assay [3] (setting [7]) was 45%; in assay [3] (setting [8]), 98% (active); in assay [3] (at 50.0 µM), 88.9% (active); in assay [4] (setting [7]), 60%; in assay [4] (setting [8]), 98% (active); in assay [4] (at 50.0 µM), 88.4% (active). In addition, the growth inhibition was 69% in assay [5] (setting [7]); 98% (active) in assay [5] (setting [8]); 85.8% (active) in assay [5] (at 50.0 µM); 79% (active) in assay [6] (setting [7]); 97% (active) in assay [6] (setting [8]); 88.4% (active) in assay [6] (at 50.0 µM).
Regarding `O/N=C(/CCc1ccccc1)c1ccccc1`, the growth inhibition is 7% in assay [1] (setting [7]); 84% (active) in assay [1] (setting [8]); 97.1% (active) in assay [1] (at 50.0 µM); 2% in assay [2] (setting [7]); 70% (active) in assay [2] (setting [8]); 97% (active) in assay [2] (at 50.0 µM). Besides, the growth inhibition in assay [3] (setting [7]) was 5%; in assay [3] (setting [8]), 76% (active); in assay [3] (at 50.0 µM) it was 97.2% (active); in assay [4] (setting [7]) it was -2%; in assay [4] (setting [8]), 56%; in assay [4] (at 50.0 µM) it was 93.2% (active). Besides, the growth inhibition is -2% in assay [5] (setting [7]); 71% (active) in assay [5] (setting [8]); 95.7% (active) in assay [5] (at 50.0 µM); 2% in assay [6] (setting [7]); 71% (active) in assay [6] (setting [8]); 97.2% (active) in assay [6] (at 50.0 µM).
For `CCOC(=O)C1c2[nH]c3ccccc3c2CCN1C(=O)c1ccc(OC)o1` (stereo not given), the growth inhibition in assay [1] (setting [7]) was 0%; in assay [1] (setting [8]), 71% (active); in assay [1] (at 50.0 µM), 83.5% (active); in assay [2] (setting [7]), -36%; in assay [2] (setting [8]), 60%; in assay [2] (at 50.0 µM) it was 79.8% (active). In addition, the growth inhibition is 13% in assay [3] (setting [7]); 80% (active) in assay [3] (setting [8]); 82% (active) in assay [3] (at 50.0 µM); 7% in assay [4] (setting [7]); 81% (active) in assay [4] (setting [8]); 67.7% in assay [4] (at 50.0 µM). Besides, the growth inhibition in assay [5] (setting [7]) was -17%; in assay [5] (setting [8]), 76% (active); in assay [5] (at 50.0 µM), 84.3% (active); in assay [6] (setting [7]), -12%; in assay [6] (setting [8]), 73% (active); in assay [6] (at 50.0 µM) it was 83.2% (active).
Turning to `O=c1c2ccccc2sc2cccc(NCCCN3CCN(CCCNc4cccc5sc6ccccc6c(=O)c45)CC3)c12`, the growth inhibition in assay [1] (setting [7]) is -1%; in assay [1] (setting [8]), 4%; in assay [1] (at 50.0 µM) it was 28.4%; in assay [2] (setting [7]) it was -2%; in assay [2] (setting [8]), -3%; in assay [2] (at 50.0 µM), -10.7%. The growth inhibition in assay [3] (setting [7]) is 4%; in assay [3] (setting [8]), 13%; in assay [3] (at 50.0 µM), 3.3%; in assay [4] (setting [7]) it was -3%; in assay [4] (setting [8]), -6%; in assay [4] (at 50.0 µM), 46%. The growth inhibition is -2% in assay [5] (setting [7]); -5% in assay [5] (setting [8]); -9.1% in assay [5] (at 50.0 µM); -3% in assay [6] (setting [7]); -65% in assay [6] (setting [8]); 0.6% in assay [6] (at 50.0 µM).
As for `COC1=CC(=O)c2c(ccc3ncnc(N)c23)C1=O`, the growth inhibition in assay [1] (setting [7]) was 20%; in assay [1] (setting [8]), 73% (active); in assay [1] (at 50.0 µM), 22%; in assay [2] (setting [7]) it was 15%; in assay [2] (setting [8]), 15%; in assay [2] (at 50.0 µM) it was 3.35%. Also, the growth inhibition was 14% in assay [3] (setting [7]); 28% in assay [3] (setting [8]); -6% in assay [3] (at 50.0 µM); 18% in assay [4] (setting [7]); 32% in assay [4] (setting [8]); 24.9% in assay [4] (at 50.0 µM). The growth inhibition in assay [5] (setting [7]) was 19%; in assay [5] (setting [8]), -11%; in assay [5] (at 50.0 µM) it was 17.5%; in assay [6] (setting [7]), 13%; in assay [6] (setting [8]), 59%; in assay [6] (at 50.0 µM), -4.3%.

Values taken from PubChem BioAssay (NCI).
